Experimental data taken from article PMC7862700, “An all-to-all approach to the identification of sequence-specific readers for epigenetic DNA modifications on cytosine”.

Tests used:
Assay in all cases: DAPPL (digital affinity profiling via proximity ligation, sequencing); 10 mM Tris-HCl pH 7.5, 50 mM NaCl, 1 mM DTT, 4% glycerol, room temperature, 30 min; GST-TFs on glutathione beads, 16-mer random dsDNA library, 0.1% formaldehyde crosslink after washing; high values mean tight binding
FEV = molecular target: T1, FEV (Homo sapiens, UniProt Q99581 1-238); conditions: protein: recombinant; tags: N-terminal GST; dsDNA, one strand shown
T1 sequence: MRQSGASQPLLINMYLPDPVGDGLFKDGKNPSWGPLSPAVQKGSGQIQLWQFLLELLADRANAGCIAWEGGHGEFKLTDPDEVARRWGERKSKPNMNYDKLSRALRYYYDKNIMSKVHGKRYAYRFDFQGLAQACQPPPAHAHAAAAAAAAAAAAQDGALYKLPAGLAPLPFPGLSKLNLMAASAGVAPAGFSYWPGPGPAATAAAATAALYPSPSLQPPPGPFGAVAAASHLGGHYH
How it was run: (§1)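 Beads coated with glutathione captured GST-fused human transcription factors that had been expressed in yeast, and the factors were then given DNA barcodes and pooled with a tag-only sample. The pools were incubated with 200 nmole of a random double-stranded 16-mer DNA library in Tris/NaCl/DTT/glycerol buffer for 30 min at room temperature, washed, crosslinked with 0.1% formaldehyde and proximity-ligated with BsaI/T4 ligase at 37 °C for 1 h. PCR amplification and Illumina NextSeq500 sequencing came last. Binding signal is each hexamer's read frequency for a factor divided by its frequency for the tag-only sample.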

ETV5 = ETV5 (Homo sapiens, UniProt P41161 1-510); conditions: protein: recombinant; tags: N-terminal GST; dsDNA, one strand shown
How it was run: as §1

HSF1 = HSF1 (Homo sapiens, UniProt Q00613 1-529); conditions: protein: recombinant; tags: N-terminal GST; chain copies: 3; dsDNA, one strand shown
How it was run: as §1

SPIC = molecular target: T2, SPIC (Homo sapiens, UniProt Q8N5J4 1-248); conditions: protein: recombinant; tags: N-terminal GST; dsDNA, one strand shown
T2 sequence: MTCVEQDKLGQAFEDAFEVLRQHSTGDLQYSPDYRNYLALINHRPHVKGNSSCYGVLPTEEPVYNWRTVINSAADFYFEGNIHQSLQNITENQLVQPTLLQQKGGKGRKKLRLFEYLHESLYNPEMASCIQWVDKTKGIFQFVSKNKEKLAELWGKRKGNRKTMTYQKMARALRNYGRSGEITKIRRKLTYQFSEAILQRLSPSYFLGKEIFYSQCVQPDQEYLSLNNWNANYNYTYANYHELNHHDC
How it was run: as §1

ELF4 = ELF4 (Homo sapiens, UniProt Q99607 1-663); conditions: protein: recombinant; tags: N-terminal GST; dsDNA, one strand shown
How it was run: as §1

ELK4 = molecular target: T3, ELK4 (Homo sapiens, UniProt P28324-2 1-405); conditions: protein: recombinant; tags: N-terminal GST; dsDNA, one strand shown
T3 sequence: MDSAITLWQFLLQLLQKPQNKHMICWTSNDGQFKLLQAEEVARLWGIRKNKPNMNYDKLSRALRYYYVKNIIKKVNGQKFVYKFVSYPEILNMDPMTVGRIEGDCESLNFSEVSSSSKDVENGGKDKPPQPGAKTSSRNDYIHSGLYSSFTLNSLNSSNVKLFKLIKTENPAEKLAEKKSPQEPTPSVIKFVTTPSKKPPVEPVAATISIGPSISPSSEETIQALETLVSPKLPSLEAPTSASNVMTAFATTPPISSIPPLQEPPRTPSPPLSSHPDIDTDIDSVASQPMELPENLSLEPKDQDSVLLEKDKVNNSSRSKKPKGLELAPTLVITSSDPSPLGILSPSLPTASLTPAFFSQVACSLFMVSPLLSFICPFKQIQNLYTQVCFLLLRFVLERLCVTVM
How it was run: as §1

ETV2 = molecular target: T4, ETV2 (Homo sapiens, UniProt O00321 1-342); conditions: protein: recombinant; tags: N-terminal GST; dsDNA, one strand shown
T4 sequence: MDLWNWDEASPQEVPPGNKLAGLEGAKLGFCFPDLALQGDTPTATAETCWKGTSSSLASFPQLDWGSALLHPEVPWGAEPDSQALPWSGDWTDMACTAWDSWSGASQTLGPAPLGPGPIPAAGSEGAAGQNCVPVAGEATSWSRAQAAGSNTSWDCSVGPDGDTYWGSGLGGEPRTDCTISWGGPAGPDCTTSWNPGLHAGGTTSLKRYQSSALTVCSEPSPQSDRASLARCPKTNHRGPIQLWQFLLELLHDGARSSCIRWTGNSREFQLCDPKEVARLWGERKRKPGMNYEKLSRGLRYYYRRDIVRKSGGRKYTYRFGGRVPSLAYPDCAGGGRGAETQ
How it was run: as §1

ELF3 = molecular target: T5, ELF3 (Homo sapiens, UniProt P78545 1-371); conditions: protein: recombinant; tags: N-terminal GST; dsDNA, one strand shown
T5 sequence: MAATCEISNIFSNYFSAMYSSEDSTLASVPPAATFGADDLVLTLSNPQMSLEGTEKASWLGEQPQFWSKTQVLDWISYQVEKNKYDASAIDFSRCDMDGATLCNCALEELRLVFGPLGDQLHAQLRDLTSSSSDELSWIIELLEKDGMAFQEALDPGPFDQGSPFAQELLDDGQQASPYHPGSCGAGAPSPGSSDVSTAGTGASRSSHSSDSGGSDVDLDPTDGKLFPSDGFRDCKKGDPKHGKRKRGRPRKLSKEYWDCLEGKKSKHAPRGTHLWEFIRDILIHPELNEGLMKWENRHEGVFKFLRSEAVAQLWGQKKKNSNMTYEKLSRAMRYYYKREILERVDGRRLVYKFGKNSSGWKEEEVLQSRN
How it was run: as §1

CRX = CRX (Homo sapiens, UniProt O43186 1-299); conditions: protein: recombinant; tags: N-terminal GST; dsDNA, one strand shown
How it was run: as §1

ETV1 = ETV1 (Homo sapiens, UniProt P50549 1-477); conditions: protein: recombinant; tags: N-terminal GST; dsDNA, one strand shown
How it was run: as §1

ERF = molecular target: T6, ERF (Homo sapiens, UniProt P50548 1-548); conditions: protein: recombinant; tags: N-terminal GST; dsDNA, one strand shown
T6 sequence: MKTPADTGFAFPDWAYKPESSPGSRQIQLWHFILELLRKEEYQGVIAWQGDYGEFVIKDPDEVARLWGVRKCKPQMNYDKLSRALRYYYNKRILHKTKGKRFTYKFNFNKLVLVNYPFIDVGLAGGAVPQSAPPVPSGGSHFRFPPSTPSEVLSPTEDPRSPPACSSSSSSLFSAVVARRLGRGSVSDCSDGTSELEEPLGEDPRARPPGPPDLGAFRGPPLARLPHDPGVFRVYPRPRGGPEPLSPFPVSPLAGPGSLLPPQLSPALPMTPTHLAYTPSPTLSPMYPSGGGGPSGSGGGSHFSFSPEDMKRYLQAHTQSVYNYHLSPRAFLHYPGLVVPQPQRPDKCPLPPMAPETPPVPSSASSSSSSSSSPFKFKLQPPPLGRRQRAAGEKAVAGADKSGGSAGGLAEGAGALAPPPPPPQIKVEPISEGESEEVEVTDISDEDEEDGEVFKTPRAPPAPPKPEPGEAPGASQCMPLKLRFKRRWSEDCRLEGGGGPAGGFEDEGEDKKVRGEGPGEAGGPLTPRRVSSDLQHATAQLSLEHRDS
How it was run: as §1

ETV3L = molecular target: T7, ETV3L (Homo sapiens, UniProt Q6ZN32 1-361); conditions: protein: recombinant; tags: N-terminal GST; dsDNA, one strand shown
T7 sequence: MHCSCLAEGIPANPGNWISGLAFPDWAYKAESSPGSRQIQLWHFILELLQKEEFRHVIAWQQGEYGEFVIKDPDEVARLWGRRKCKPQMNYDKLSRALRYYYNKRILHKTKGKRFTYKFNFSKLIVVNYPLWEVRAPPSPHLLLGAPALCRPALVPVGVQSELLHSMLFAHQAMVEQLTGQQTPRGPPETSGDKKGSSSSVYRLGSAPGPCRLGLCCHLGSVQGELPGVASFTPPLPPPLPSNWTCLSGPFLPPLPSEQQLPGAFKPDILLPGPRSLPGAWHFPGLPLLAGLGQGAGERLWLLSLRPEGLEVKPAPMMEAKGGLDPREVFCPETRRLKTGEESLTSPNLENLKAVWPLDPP
How it was run: as §1

ETS2 = molecular target: T8, ETS2 (Homo sapiens, UniProt P15036 1-469); conditions: protein: recombinant; tags: N-terminal GST; dsDNA, one strand shown
T8 sequence: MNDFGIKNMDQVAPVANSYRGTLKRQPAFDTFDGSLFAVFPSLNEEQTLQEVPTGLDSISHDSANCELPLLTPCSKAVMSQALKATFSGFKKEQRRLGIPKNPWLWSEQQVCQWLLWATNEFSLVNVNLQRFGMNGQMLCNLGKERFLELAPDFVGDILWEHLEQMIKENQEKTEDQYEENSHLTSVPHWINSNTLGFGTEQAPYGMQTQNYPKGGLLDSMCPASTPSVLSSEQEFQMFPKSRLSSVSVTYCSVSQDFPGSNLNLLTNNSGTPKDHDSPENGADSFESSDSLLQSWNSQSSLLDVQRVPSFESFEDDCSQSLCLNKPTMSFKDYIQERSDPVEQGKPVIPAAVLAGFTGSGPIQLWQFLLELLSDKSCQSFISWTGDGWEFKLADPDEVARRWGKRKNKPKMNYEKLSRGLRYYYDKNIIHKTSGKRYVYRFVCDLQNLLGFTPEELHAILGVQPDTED
How it was run: as §1

SPDEF = molecular target: T9, SPDEF (Homo sapiens, UniProt O95238 1-335); conditions: protein: recombinant; tags: N-terminal GST; dsDNA, one strand shown
T9 sequence: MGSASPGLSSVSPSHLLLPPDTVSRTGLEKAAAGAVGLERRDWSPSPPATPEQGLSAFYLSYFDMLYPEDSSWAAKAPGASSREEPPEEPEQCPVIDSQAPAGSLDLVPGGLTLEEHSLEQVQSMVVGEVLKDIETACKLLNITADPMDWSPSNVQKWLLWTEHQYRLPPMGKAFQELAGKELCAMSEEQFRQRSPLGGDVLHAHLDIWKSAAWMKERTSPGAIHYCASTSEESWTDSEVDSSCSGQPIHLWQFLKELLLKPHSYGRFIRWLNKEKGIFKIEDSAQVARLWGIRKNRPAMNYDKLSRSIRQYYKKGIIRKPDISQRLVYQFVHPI
How it was run: as §1

ETV7 = molecular target: T10, ETV7 (Homo sapiens, UniProt Q9Y603 1-341); conditions: protein: recombinant; tags: N-terminal GST; dsDNA, one strand shown
T10 sequence: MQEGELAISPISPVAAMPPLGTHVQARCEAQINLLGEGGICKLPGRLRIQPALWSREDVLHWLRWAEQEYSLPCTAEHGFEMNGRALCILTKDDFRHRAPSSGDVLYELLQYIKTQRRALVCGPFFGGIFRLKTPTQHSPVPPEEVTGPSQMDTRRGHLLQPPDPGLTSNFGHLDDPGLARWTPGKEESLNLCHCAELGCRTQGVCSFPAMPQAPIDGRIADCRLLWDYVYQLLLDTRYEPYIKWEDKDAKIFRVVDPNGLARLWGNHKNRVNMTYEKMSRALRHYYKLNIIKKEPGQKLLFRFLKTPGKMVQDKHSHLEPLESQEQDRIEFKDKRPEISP
How it was run: as §1

ELF5 = molecular target: T11, ELF5 (Homo sapiens, UniProt Q9UKW6-2 1-255); conditions: protein: recombinant; tags: N-terminal GST; dsDNA, one strand shown
T11 sequence: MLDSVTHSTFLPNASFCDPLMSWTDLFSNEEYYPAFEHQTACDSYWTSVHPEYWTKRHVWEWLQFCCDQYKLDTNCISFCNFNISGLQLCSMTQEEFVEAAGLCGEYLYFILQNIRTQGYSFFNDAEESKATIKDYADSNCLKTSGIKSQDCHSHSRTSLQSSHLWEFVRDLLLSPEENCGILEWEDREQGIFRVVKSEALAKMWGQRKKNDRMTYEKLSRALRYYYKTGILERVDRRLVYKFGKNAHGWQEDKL
How it was run: as §1

ETV3 = molecular target: T12, ETV3 (Homo sapiens, UniProt P41162-2 1-143); conditions: protein: recombinant; tags: N-terminal GST; dsDNA, one strand shown
T12 sequence: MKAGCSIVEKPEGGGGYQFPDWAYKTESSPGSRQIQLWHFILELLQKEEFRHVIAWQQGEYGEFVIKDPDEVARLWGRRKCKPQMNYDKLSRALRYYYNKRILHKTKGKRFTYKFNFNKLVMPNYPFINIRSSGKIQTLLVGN
How it was run: as §1

ETV6 = ETV6 (Homo sapiens, UniProt P41212 1-452); conditions: protein: recombinant; tags: N-terminal GST; dsDNA, one strand shown
How it was run: as §1

Chain of CRX (O43186 whole entry): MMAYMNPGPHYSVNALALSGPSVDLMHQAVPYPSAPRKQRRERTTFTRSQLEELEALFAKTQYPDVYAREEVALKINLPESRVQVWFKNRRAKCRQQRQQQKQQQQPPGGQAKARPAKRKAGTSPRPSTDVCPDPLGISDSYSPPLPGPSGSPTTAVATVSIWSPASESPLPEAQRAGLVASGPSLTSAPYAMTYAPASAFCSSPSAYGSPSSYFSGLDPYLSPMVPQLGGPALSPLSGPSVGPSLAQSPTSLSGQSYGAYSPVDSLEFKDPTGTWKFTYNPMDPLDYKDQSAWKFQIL
Chain of ELF4 (Q99607 whole entry): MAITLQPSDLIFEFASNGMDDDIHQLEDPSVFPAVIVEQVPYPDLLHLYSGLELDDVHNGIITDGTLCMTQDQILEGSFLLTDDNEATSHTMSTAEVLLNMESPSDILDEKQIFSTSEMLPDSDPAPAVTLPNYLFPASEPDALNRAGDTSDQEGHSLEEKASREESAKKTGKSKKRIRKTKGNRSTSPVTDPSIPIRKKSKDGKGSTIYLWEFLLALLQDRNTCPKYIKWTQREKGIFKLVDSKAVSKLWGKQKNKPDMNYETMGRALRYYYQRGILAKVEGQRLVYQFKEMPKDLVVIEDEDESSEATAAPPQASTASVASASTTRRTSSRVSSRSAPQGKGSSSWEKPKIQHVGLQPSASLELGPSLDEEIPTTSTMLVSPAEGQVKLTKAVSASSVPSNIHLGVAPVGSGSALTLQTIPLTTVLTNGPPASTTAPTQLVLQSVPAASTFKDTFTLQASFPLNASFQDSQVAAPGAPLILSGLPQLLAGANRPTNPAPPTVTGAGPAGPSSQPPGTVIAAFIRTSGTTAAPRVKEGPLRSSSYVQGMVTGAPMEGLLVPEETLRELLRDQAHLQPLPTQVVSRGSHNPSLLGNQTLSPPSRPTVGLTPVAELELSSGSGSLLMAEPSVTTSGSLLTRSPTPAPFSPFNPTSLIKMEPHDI
Chain of ETV5 (P41161 whole entry): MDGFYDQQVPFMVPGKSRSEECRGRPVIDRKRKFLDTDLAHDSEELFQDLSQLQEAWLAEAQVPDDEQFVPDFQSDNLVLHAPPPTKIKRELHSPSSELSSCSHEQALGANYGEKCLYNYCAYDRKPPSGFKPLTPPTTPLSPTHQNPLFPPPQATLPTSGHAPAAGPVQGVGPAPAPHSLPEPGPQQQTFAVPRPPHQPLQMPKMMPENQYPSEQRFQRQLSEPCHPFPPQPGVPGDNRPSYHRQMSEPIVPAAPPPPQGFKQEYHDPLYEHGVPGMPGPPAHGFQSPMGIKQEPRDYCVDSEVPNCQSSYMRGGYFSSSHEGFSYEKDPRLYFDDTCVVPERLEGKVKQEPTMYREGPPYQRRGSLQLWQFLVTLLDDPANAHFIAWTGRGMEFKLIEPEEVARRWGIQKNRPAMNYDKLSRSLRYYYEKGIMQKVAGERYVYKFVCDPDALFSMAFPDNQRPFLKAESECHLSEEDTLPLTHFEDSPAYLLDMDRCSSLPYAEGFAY
Chain of ETV6 (P41212 whole entry): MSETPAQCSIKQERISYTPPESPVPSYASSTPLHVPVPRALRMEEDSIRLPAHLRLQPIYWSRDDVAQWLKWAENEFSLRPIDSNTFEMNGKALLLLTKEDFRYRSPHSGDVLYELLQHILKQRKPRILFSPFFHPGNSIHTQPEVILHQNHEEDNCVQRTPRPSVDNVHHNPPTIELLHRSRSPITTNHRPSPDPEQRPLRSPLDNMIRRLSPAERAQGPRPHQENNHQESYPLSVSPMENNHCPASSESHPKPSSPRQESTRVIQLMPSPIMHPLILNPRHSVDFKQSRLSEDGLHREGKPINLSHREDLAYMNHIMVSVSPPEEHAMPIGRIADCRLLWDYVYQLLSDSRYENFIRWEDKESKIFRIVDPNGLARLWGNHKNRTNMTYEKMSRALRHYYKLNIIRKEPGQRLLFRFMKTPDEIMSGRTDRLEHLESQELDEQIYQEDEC
Chain of HSF1 (Q00613 whole entry): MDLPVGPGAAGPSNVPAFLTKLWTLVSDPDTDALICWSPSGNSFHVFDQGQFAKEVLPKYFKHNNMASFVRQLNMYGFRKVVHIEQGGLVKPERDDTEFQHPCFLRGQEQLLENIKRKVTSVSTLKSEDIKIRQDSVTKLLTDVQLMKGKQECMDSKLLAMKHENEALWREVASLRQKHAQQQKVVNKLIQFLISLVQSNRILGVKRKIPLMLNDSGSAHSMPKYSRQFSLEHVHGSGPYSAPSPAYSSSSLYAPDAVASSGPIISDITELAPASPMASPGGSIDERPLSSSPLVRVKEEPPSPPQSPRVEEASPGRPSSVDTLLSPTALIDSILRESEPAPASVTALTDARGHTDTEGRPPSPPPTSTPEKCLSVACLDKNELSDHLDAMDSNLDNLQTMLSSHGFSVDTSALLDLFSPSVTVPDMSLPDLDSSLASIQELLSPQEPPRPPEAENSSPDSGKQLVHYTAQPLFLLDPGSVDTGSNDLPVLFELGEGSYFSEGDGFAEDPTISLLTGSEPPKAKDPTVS
Chain of ETV1 (P50549 whole entry): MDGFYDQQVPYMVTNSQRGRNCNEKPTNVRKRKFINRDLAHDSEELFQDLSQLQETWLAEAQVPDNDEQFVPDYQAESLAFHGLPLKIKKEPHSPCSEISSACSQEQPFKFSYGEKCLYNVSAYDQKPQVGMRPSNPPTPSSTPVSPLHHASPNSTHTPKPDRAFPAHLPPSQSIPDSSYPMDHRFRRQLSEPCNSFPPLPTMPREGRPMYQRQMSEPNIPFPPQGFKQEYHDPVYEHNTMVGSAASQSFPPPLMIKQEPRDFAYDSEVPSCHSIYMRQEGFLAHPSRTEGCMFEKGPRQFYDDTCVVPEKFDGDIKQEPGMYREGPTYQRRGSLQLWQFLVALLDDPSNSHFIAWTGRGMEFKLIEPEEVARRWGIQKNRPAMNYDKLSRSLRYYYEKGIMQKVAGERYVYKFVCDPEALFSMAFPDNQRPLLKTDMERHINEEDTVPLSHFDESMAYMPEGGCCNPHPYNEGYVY

CGATTG
binding signal (FEV): 1.12 fold enrichment (6-mer frequency, TF over GST control) | binding signal (ETV5): 1.18 fold enrichment (6-mer frequency, TF over GST control) | binding signal (HSF1): 1.21 fold enrichment (6-mer frequency, TF over GST control) | binding signal (SPIC): 1.08 fold enrichment (6-mer frequency, TF over GST control) | binding signal (ELF4): 1.28 fold enrichment (6-mer frequency, TF over GST control) | binding signal (ELK4): 1.34 fold enrichment (6-mer frequency, TF over GST control) | binding signal (ETV2): 1.08 fold enrichment (6-mer frequency, TF over GST control) | binding signal (ELF3): 1.14 fold enrichment (6-mer frequency, TF over GST control) | binding signal (CRX): 1.16 fold enrichment (6-mer frequency, TF over GST control) | binding signal (ETV1): 1.16 fold enrichment (6-mer frequency, TF over GST control) | binding signal (ERF): 1.24 fold enrichment (6-mer frequency, TF over GST control) | binding signal (ETV3L): 1.17 fold enrichment (6-mer frequency, TF over GST control) | binding signal (ETS2): 1.15 fold enrichment (6-mer frequency, TF over GST control) | binding signal (SPDEF): 1.22 fold enrichment (6-mer frequency, TF over GST control) | binding signal (ETV7): 1.18 fold enrichment (6-mer frequency, TF over GST control) | binding signal (ELF5): 1.11 fold enrichment (6-mer frequency, TF over GST control) | binding signal (ETV3): 1.07 fold enrichment (6-mer frequency, TF over GST control) | binding signal (ETV6): 1.22 fold enrichment (6-mer frequency, TF over GST control)
